The results in this text go back to PubChem BioAssay.

The subject of assay [1] is Human papillomavirus type 1a protein E7 (residues 44-93). Put plainly: small molecules binding HPV E7 44-93 – biochemical, small-molecule microarray, residues 44-93, 635 nm fluorescence, primary screen (AID 1108).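 Also: E7 fragment applied at 1 µg/mL in TBST for 1 h at 4 C; score combines spot fluorescence with its signal to noise ratio.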 The note with it: fluorescence 635 nm, higher = more signal.
The nature of assay [2]: hepatitis C replication reporter changes, two-sided – Huh7 cells, luciferase reporter, HCV replication inhibitor project, primary screen (AID 1109).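 Also: huh7 hepatoma cells harbouring a luciferase neomycin HCV replicon reporter; luciferase luminescence as measure of HCV replicon replication; test concentration not given here.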 Conditions: Huh7 HCV replicon luciferase reporter, 48 h; higher = more signal.
Assay [3] addresses Left-right determination factor 2 (Homo sapiens) (UniProt O00292). Put plainly: small molecules binding LEFTY2 protein – biochemical, small-molecule microarray, 635 nm fluorescence scan, primary screen (AID 1110). The note with it: higher = more signal.
Assay [4] deals with Calmodulin-1 (Homo sapiens) (UniProt P0DP23). As to the kind of experiment: small molecules binding calmodulin-1 with EGTA – biochemical, small-molecule microarray, Cy5-labelled CALM1, profiling panel (AID 1111).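 Also: labelled calmodulin applied in Tris saline Tween buffer holding calcium plus EGTA and DTT.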 The note with it: Cy5-CALM1 binding fluorescence, higher = more signal.
The target is the same in assay [5]. Put plainly: small molecules binding Ca-loaded calmodulin-1 – biochemical, small-molecule microarray, Cy5-labelled CALM1, plus calcium, artefact control for SMM control-protein annotation, profiling panel (AID 1112).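 Also: score merges spot fluorescence with signal to noise from triplicate slides.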 The note with it: Cy5-CALM1 binding fluorescence, higher = more signal.
Assay [6] can be described thus: probe aWnt5a binding to arrayed compounds – biochemical, biotinylated probe, 635/667 nm fluorescence, primary screen (AID 1113).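 Also: score merges 667 nm fluorescence intensity with signal-to-noise per printed feature.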 The note with it: small-molecule microarray, higher = more signal.
Assay [7] is described as follows: probe aShh binding to arrayed compounds – biochemical, biotinylated probe, 635/667 nm fluorescence, primary screen (AID 1114).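 Also: probe is biotin-labelled aShh protein from a stem cell growth factor screen; measures binding of labelled protein to compounds printed on the slide; score merges feature fluorescence at 667 nm with signal-to-noise.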 Conditions: small-molecule microarray, higher = more signal.
A short description of assay [8]: probe aNog binding to arrayed compounds – biochemical, biotinylated probe, 635/667 nm fluorescence, primary screen (AID 1115).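 Also: probe is biotinylated aNog protein used at 0.15 µg/mL for 1 h at 4 C; z-score combines 667 nm fluorescence of each spot with its signal to noise.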 Conditions: small-molecule microarray, higher = more signal.
Assay [9] has as its target Torsin-1A-interacting protein 1 (Homo sapiens) (UniProt Q5JTV8). As to the kind of experiment: compound microarray binding of lysate hLAP1 – cell lysate, small-molecule microarray, COS7 lysate, 635/667 nm fluorescence, primary screen (AID 1116). Conditions: 635 nm fluorescence, higher = more signal.
Assay [10] concerns the target Alpha-bungarotoxin (Bungarus multicinctus) (UniProt P60615). As to the kind of experiment: compounds binding labelled alpha-BTX control protein – biochemical, small-molecule microarray, Alexa647 label, 635/667 nm fluorescence, artefact control for SMM control protein annotation, profiling panel (AID 1117). Conditions: alpha-BTX-A647 binding fluorescence, higher = more signal.

The next assay deals with Albumin (Bos taurus) (UniProt P02769). Put plainly: compounds binding labelled BSA control protein – biochemical, small-molecule microarray, Alexa647 label, 635/667 nm fluorescence, artefact control for SMM control protein annotation, profiling panel (AID 1118).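 Also: score merges 667 nm emission intensity and signal-to-noise per printed compound spot.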 Conditions: BSA-A647 binding, fluorescence 635 nm, higher = more signal.
Assay [11] is described as follows: probe aXIP binding to arrayed compounds – biochemical, NeuroSMM set, 635/667 nm fluorescence, primary screen (AID 1119).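 Also: probe is the protein aXip251-270 applied at 1 µg/mL to compound-printed slides; binding of probe to printed compounds measured as 667 nm fluorescence plus signal to noise.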 Conditions: small-molecule microarray, higher = more signal, called active from +8 up or from −8 down.
Assay [12] is described as follows: probe aNOTCH3 binding on compound microarray – biochemical, small-molecule microarray, 635/667 nm fluorescence, primary screen (AID 1120).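 Also: probe is a biotin-tagged antibody raised against NOTCH3 rather than NOTCH3 protein; score merges spot fluorescence near 667 nm with spot signal to noise.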 Conditions: higher = more signal.
Assay [13] is described as follows: probe aNOTCH2 binding on compound microarray – biochemical, small-molecule microarray, 635/667 nm fluorescence, primary screen (AID 1121).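 Also: score merges feature fluorescence read at 667 nm with its signal to noise.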 The note with it: higher = more signal.
The target of assay [14] is Carbonic anhydrase 2 (Homo sapiens) (UniProt P00918). Put plainly: compounds binding carbonic anhydrase 2 – biochemical, small-molecule microarray, Alexa647-labelled CAII, profiling panel (AID 1122). Conditions: CAII-A647 binding fluorescence, higher = more signal.
A short description of assay [15]: COS7 lysate on small-molecule microarray, probe aHis, 635 nm (AID 1123).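 Also: z-score combines 667nm fluorescence intensity with signal-to-noise per printed compound spot.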 The note with it: COS7 cell lysate, fluorescence, higher = more signal.
Assay [16] is described as follows: probe aLAP1 signal on lysate-treated microarray – cell lysate, small-molecule microarray, COS7 lysate, primary screen (AID 1124).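 Also: lysate comes from COS7 cells expressing LAP1 and is applied at 0.3 µg/mL; score merges spot fluorescence near 667 nm with signal-to-noise over triplicate slides.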 The note with it: probe aLAP1, fluorescence, higher = more signal.
The next assay relates to Sam68 (KHDRBS1). As to the kind of experiment: compounds binding KHDRBS1 protein – biochemical, small-molecule microarray, 635 nm fluorescence, primary screen (AID 1125).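 Also: score merges 667 nm channel intensity with signal to noise over triplicate slides.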 The note with it: higher = more signal.
Assay [17] deals with Chordin-like protein 2 (CHRDL2). Put plainly: compounds binding chordin-like 2 – biochemical, small-molecule microarray, 635 nm fluorescence, primary screen (AID 1126).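 Also: printed compound slides probed with Chrdl2 protein at 4 µg/mL for 1 h at 4 C; score merges 667 nm emission intensity with signal to noise over three replicate slides.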 The note with it: fluorescence 635 nm, higher = more signal.
For assay [18], the target named is Concanavalin-A (Canavalia ensiformis) (UniProt P02866). As to the kind of experiment: compounds binding concanavalin A lectin – biochemical, small-molecule microarray, Alexa647 label, 635 nm, artefact control for SMM control protein annotation, primary screen (AID 1127).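 Also: z combines 667 nm emission intensity with signal-to-noise across three replicate slides.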 The note with it: ConA-A647 binding fluorescence, higher = more signal.

The structures appear in SMILES notation. The source made the active and inactive calls.

Sequence of Alpha-bungarotoxin (Bungarus multicinctus) (P60615 whole entry, looked up): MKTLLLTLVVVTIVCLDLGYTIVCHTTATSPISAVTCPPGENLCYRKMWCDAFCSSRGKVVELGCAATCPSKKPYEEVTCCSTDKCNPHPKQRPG
Sequence of Left-right determination factor 2 (Homo sapiens) (O00292 whole entry, looked up): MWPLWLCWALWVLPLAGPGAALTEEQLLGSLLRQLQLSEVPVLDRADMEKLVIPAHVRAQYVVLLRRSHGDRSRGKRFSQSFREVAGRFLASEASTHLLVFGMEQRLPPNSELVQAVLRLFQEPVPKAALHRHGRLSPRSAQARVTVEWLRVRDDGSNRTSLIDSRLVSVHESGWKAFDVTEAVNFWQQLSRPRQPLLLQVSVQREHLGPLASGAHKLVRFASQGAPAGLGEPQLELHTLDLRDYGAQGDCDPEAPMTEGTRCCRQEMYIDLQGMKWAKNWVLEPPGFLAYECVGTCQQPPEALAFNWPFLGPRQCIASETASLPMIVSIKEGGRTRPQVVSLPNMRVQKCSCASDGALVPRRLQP
Sequence of Albumin (Bos taurus) (P02769 whole entry, looked up): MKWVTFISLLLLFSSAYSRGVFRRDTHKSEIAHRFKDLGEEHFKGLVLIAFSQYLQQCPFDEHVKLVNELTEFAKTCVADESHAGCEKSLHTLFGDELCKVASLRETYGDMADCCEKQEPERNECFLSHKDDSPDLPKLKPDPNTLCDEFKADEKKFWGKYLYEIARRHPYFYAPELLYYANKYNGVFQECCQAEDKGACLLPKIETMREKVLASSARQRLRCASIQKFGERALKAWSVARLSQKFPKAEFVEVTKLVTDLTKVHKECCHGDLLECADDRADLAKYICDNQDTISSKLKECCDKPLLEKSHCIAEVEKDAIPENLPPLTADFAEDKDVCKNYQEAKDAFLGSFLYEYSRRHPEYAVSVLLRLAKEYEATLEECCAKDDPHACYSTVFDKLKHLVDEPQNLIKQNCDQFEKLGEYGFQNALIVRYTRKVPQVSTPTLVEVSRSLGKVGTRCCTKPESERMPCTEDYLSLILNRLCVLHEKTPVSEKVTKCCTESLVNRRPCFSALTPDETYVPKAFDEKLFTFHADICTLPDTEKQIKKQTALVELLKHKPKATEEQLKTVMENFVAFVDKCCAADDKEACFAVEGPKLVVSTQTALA
Sequence of Concanavalin-A (Canavalia ensiformis) (P02866 whole entry, looked up): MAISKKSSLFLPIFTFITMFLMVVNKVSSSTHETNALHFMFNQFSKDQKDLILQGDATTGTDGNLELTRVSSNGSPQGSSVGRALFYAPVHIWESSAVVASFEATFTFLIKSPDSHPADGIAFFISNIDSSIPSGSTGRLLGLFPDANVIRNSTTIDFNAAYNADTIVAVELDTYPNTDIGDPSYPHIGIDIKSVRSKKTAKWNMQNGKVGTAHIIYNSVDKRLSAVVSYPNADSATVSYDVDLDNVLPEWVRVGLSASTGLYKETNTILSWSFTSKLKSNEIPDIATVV
Sequence of Torsin-1A-interacting protein 1 (Homo sapiens) (Q5JTV8 whole entry, looked up): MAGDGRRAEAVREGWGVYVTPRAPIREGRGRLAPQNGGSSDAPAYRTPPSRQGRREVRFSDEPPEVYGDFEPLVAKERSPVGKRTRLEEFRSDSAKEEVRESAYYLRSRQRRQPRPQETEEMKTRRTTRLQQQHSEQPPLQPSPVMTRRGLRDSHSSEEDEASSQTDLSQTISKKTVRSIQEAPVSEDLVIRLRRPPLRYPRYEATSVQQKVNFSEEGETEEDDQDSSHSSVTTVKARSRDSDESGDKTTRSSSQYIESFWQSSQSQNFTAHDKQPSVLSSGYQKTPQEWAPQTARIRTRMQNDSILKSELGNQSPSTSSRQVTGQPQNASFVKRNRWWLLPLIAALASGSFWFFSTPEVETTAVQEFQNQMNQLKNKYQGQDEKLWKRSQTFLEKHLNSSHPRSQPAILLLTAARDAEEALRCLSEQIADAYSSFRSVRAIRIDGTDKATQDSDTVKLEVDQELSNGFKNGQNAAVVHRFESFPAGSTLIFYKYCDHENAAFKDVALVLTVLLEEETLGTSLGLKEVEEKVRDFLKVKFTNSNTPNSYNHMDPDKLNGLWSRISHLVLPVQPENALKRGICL

Consider `CO[C@H]1O[C@H](CO)[C@@H](OC(=O)Nc2ccccc2-c2ccccc2)[C@H](OC(=O)Nc2ccccc2-c2ccccc2)[C@@H]1OC(=O)Nc1ccccc1-c1ccccc1`, for which the composite z-score in assay [1] is 0.538; in assay [3] it was 0.292; in [4] it was 1.74; in [5] it was 0.459; in assay [6] it was -0.0196; in [7] it was -0.0769. In addition, the composite z-score is 0.799 in assay [8]; 0.146 in assay [9]; 0.818 in assay [10]; 0.926 with Albumin (Bos taurus); 0.0904 in assay [12]; -0.0513 in [13]. In addition, the composite z-score worked out at 0.374 in [14]; 2.18 in [15]; 0.75 in assay [16]; 1.29 with Sam68 (KHDRBS1); 0.332 in assay [17]; 1.17 in [18]. Besides, the z-score in assay [2] was -1.77. Besides, in assay [11], the composite Z-score is 0.523 (inactive).
`COC(=O)[C@@]1(Cc2ccc(OC)cc2)[C@H]2c3cc(C(=O)N4CCCC4)n(Cc4nc5ccccc5[nH]4)c3C[C@H]2CN1C(=O)c1ccccc1`: the composite z-score in assay [1] is 1.38; in [3] it was -0.413; in assay [4] it was 2.7; in assay [5], 1.54; in assay [6], 0.216; in assay [7] it was 0.215. The composite z-score in assay [8] was 2.39; in [9], 2.79; in [10] it was 1.07; with Albumin (Bos taurus) it was 1.08; in [12] it was 0.537; in [13], 0.013. Moreover, the composite z-score in assay [14] is 0.78; in assay [15], 3.39; in assay [16], 1.13; in the assay on Sam68 (KHDRBS1), 1.32; in assay [17], -0.45; in assay [18] it was 0.174. The molecule further showed a z-score in assay [2] of -2.61. The composite Z-score in assay [11] was 0.234 (inactive).
On to `COCCOC(=O)N1C(=O)[C@@]2(c3cc(C#CC4=CCCCC4)ccc31)[C@H](C(N)=O)[C@H]1C(=O)O[C@H](c3ccccc3)[C@H](c3ccccc3)N1[C@@H]2c1ccc(O)cc1`, for which the composite z-score in assay [1] is 1.13; in assay [3] it was 0.959; in assay [4], 1.16; in assay [5], -0.308; in [6], -0.107; in assay [7], -0.0362. For the same molecule, the composite z-score was -0.0956 in [8]; 0.923 in assay [9]; 1.51 in assay [10]; 0.744 with Albumin (Bos taurus); 0.116 in assay [12]; 0.117 in assay [13]. In addition, the composite z-score is 0.433 in assay [14]; 1.83 in [15]; 0.322 in assay [16]; 1.3 with Sam68 (KHDRBS1); 0.302 in assay [17]; 1.11 in [18]. Moreover, in assay [2], the z-score is -1.76. In addition, the composite Z-score in assay [11] was -0.158 (inactive).
With `CC1CC/C=C\[C@H]2OC34C=CCN(Cc5ccccc5)C(=O)[C@H]3N(C(C)CO)C(=O)[C@@H]4C2C(=O)O1` (stereo not given in full), the composite z-score is -1.75 in [1]; 0.267 in assay [3]; -0.756 in [4]; -0.857 in [5]; -0.148 in [6]; 0.0952 in assay [7]. Further, the composite z-score in assay [8] was -0.193; in assay [9] it was -0.457; in assay [10], -0.463; with Albumin (Bos taurus), -0.852; in assay [12], -0.0647; in assay [13] it was -0.0846. Moreover, the composite z-score in assay [14] is 0.331; in assay [15] it was -0.412; in assay [16] it was -0.0231; in the assay on Sam68 (KHDRBS1) it was -0.99; in assay [17], -0.0576; in [18] it was -0.239. This molecule showed a z-score in assay [2] of -0.514. Further, the composite Z-score in assay [11] was -0.592 (inactive).
On to `COCC(=C=CC[C@H](O)c1cccc(OCCO)c1)CCO`, for which the composite z-score in assay [1] was 1.02; in [3] it was 0.0075; in [4], -0.488; in assay [5], -0.487; in [6], -0.127; in assay [7], -0.156. Moreover, the composite z-score in [8] is 0.0395; in assay [9], -0.0815; in assay [10] it was -0.113; in the assay with Albumin (Bos taurus), 0.663; in [12] it was -0.0311; in assay [13] it was -0.166. The composite z-score was 0.462 in assay [14]; 1.44 in assay [15]; -0.0637 in assay [16]; 0.431 with Sam68 (KHDRBS1); 0.247 in [17]; -0.042 in [18]. The z-score in assay [2] was -0.119. In addition, the composite Z-score in assay [11] is -0.0662 (inactive).
